Screens from PubChem.
HTR5A ag ctr: HTR5A agonism, opioid heterodimer counter-screen; P47898; HTR5A agonist assay, luminescence, cell-based; activation, % at 9.3 µM; 0.61% of 340,000 active; in the data active = activation mostly above about 9.5%, no sharp cut-off; inactive = mostly below about 7.6%
Target sequence (P47898 whole entry, looked up): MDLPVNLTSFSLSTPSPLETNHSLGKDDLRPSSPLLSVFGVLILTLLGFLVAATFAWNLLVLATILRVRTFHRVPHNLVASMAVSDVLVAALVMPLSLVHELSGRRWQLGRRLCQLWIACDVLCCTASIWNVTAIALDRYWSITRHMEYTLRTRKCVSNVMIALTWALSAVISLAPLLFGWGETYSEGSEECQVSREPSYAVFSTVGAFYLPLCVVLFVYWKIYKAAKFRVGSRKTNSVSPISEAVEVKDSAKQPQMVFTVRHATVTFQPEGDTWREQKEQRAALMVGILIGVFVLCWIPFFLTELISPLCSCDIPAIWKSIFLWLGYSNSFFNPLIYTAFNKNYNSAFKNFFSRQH
MOR-DOR inv ag: inverse agonist of human OPRM1-OPRD1 heterodimerization | AID 504357 | 0.21% of 340,000 active | P35372+P41143 | cell-based MOR-DOR heterodimer luminescence, inverse agonism | inhibition, % at 9.3 µM; in the data active = inhibition above about 22%, passing the limit was not always enough
MOR-DOR ag-1: agonists of human mu-delta opioid receptor heterodimerization | P35372+P41143 | cells, OPRM1-OPRD1 heterodimerization, luminescence | activation, % at 9.3 µM | 0.3% of 340,000 active | AID 504326
HTR5A inv ctr: HTR5A inverse agonism, opioid heterodimer counter-screen; HTR5A cell line, luminescence; 0.083% of 340,000 active; inhibition, % at 9.3 µM; P47898; in the data active = inhibition mostly above about 23%, no sharp cut-off; inactive = mostly below about 18%
MOR-DOR ag-2: counter-screen for HTR5A agonists: OPRM1-OPRD1 heterodimerization agonism | 13% of 800 active | activation, % at 9.3 µM | U2OS counter-screen cells, complementation luminescence, 3 h | shares compounds with HTR5A ag ctr
HTR5A ag confirm: confirmation of human HTR5A agonists | shares compounds with HTR5A ag ctr | HTR5A agonist cell assay, luminescence | activation, % at 9.3 µM | 17% of 800 active; in the data active = activation above about 17%
Hits are given with their value; - = inactive; . = not tested or not shown. A selection: hits, their analogues and other compounds. The true share with any hit is near 1.1%. Cut-off read from the data, not from the text of the source, unless noted: active = activation above about 18%; inactive = the rest.

SMILES	HTR5A ag ctr	MOR-DOR inv ag	MOR-DOR ag-1	HTR5A inv ctr	MOR-DOR ag-2	HTR5A ag confirm
CCCCCc1ccc(S(=O)(=O)Nc2cc(C)ccn2)cc1	16.9	-	-	-	-	-
Cc1cc(=O)c(C(=O)O)nn1-c1ccccc1C(F)(F)F	15	-	-	-	-	-
C#CC(=O)CC1(CN(Cc2ccccc2)C(=O)OC(C)(C)C)CCCCC1	17	-	-	-	34	-
Fc1ccc(NC(=S)NCCN2CCOCC2)c(F)c1F	-	-	-	-	.	.
CC1CCN(CC(=O)N2c3ccccc3CC2C)CC1 (stereo not given)	-	-	-	-	.	.
CCCN1C(=O)C(=O)c2cc(C)ccc21	-	-	-	-	.	.
COc1ccc(N(C(=O)c2snc(C(N)=O)c2N)C(C(=O)NC2CCCC2)c2cccs2)cc1OC (stereo not given)	-	-	-	-	.	.
Cc1ccc2ccccc2c1CSc1nc(N)nc2c1ncn2CC(C)C	15.2	-	-	-	-	-
CCOC(=O)[C@@H]1[C@H]2COc3ccccc3[C@H]2N2C(=O)N(c3ccc(OC)cc3)C(=O)[C@]12C	-	-	-	-	.	.
CCOC(=O)CCSc1nc(-c2ccc3c(c2)OCO3)cc(C(F)(F)F)c1C#N	18	-	-	-	-	-
O=c1c(Cc2ccc(F)cc2)c(O)ccn1Cc1ccc(Cl)cc1Cl	20	-	-	-	-	47
CCCN(CC(=O)Nc1ccccc1C)C(=O)C1CC(=O)N(Cc2ccccc2)C1 (stereo not given)	-	-	-	-	.	.
O=C(CSc1nc2ccccc2c(=O)[nH]1)c1ccc(O)cc1O	16	-	-	-	-	-
O=C(CSc1n[nH]c(=O)n1C1CC1)Nc1ccc(F)c([N+](=O)[O-])c1	14	-	-	-	51	-
O=C(NCCc1ccc(Cl)cc1)c1ccc2[nH]c(=O)c(=O)[nH]c2c1	-	-	-	-	.	.
COc1ccc(C(=O)N2CCN(c3cccc(C)c3C)CC2)cc1S(=O)(=O)NC1CC1	-	-	-	-	.	.
CCOc1ccc(C2=CS/C(=C(\C#N)c3nnc4n3CCCCC4)N2CC)cc1	15	-	-	-	-	-
O=C(O)c1ccc(NC2=C(Cl)C(=O)c3ccccc3C2=O)cc1	-	-	-	-	.	.
C#CCOc1ccc(/C=C2/C(=O)ON=C2C)cc1Br	-	-	-	-	.	.
O=C(CSc1nnc(NC(=O)c2ccco2)s1)Nc1ccccc1	-	-	-	-	.	.
CC1Cc2ccccc2N1C(=O)COC(=O)c1ccc(Cl)c(S(=O)(=O)N2CCOCC2)c1 (stereo not given)	24	-	-	-	-	-
Cn1c(SCC(=O)NCC2CCCO2)nc2c([nH]c3ccccc32)c1=O (stereo not given)	22	-	-	-	-	-
COc1ccccc1C(CC(=O)Nc1ccc(Cl)cc1)c1ccc(OC(C)C)cc1 (stereo not given)	-	-	-	-	.	.
Cc1ccc(Nc2nc(N)nc(CN3CCN(Cc4ccc5c(c4)OCO5)CC3)n2)cc1Cl	18	-	-	-	-	-
Cc1ccc(S(=O)(=O)N/N=C\C=C\c2ccccc2)cc1	38	-	-	-	-	-
SMILES	HTR5A ag ctr	MOR-DOR inv ag	MOR-DOR ag-1	HTR5A inv ctr	MOR-DOR ag-2	HTR5A ag confirm
Oc1ccccc1C=NN=C1c2ccccc2-c2ccccc21	-	-	-	-	.	.
Cc1nc2ccccc2n1CC(=O)c1ccc(O)c(O)c1	22	-	-	-	-	21
COCCOC(=O)c1c(C)n(C)c2ccc(OC(=O)N3CCOCC3)cc12	-	-	-	-	.	.
Cc1c(C(=O)N(Cc2ccccc2)C2CCS(=O)(=O)C2)oc2ccccc12 (stereo not given)	-	-	-	-	.	.
COC(=O)C1CCc2c(ccc3c2CCCC3)C1=O (stereo not given)	-	-	-	-	.	.
c1ccc(-c2nnc3nc(N4CCCCC4)nc(N4CCCCC4)n23)cc1	-	-	-	-	.	.
COc1cc(CCNc2ccc3nnc(-c4ccccc4)n3n2)cc(OC)c1OC	17	-	-	-	-	-
COC(=O)CCC[C@H]1CC2(C[C@H](CCCO[Si](C)(C)C(C)(C)C)N1C(=O)OC(C)(C)C)OCCO2	15.8	-	-	-	118.9	-
Cc1cccc2c1N(CCCOc1ccccc1)C(=O)C2=O	-	-	-	-	.	.
CC(C)CNC(C(=O)Nc1ccc([N+](=O)[O-])cc1Br)c1ccccc1 (stereo not given)	-	-	-	-	.	.
CCN1CCN(c2cc(-c3ccccc3)nc3cc(-c4cccc(F)c4)nn23)CC1	14	-	-	-	-	-
COc1cc(/C=C2\C(=O)N(C)C(=S)N2C)ccc1O	-	-	-	-	.	.
O=C1NC(c2ccccc2)=C(c2nc3ccccc3s2)C(c2ccc(O)cc2)N1 (stereo not given)	38	-	-	-	-	-
COc1ccc(CCc2nnc(CCC(=O)NCc3cnc4ccccn34)o2)cc1	-	-	-	-	.	.
COc1cccc(N2CCN(C(=O)CCCCCn3c(=S)[nH]c4cc5c(cc4c3=O)OCO5)CC2)c1	21	-	-	-	-	21
C=C1C(=O)C23CCC4C(C)(C(=O)OC)CCCC4(C)C2CCC1(O)C3 (stereo not given)	-	-	-	-	.	.
CC(C)(C)c1ccc(S(=O)(=O)CCc2ccccn2)cc1	24	-	-	-	-	-
CN(C)c1ccc(NC(=S)N2CCN(c3ncc(C(F)(F)F)cc3Cl)CC2)cc1	15.8	-	-	-	-	-
CN(C)CCCN(C(=O)CCS(=O)(=O)c1ccccc1)c1nc2cc3c(cc2s1)OCO3	15	-	-	-	-	-
CN(C)c1nc(C(=O)Nc2ccccc2)nc(N(C)C)n1	-	-	-	-	.	.
COC(=O)N1CCc2c(sc(NC(=O)C3COc4ccccc4O3)c2C(N)=O)C1 (stereo not given)	61	-	-	-	-	43
O=C(COC(=O)c1ccccc1[N+](=O)[O-])NNC(=O)c1cccs1	16	-	-	-	-	-
O=C1N(c2ccccc2C(F)(F)F)O[C@@]1(c1ccccc1)C1CCCC1	29.0	-	-	-	-	-
COc1cccc(CNC(=O)CCS(=O)(=O)c2cccc3nsnc23)c1	-	-	-	-	.	.
CC1N(O)C(c2ccc(Cl)cc2Cl)N(O)C1(C)C (stereo not given)	-	-	-	-	.	.
COc1cccc(C(=O)NC2CC3CCCC(C2)N3S(=O)(=O)c2ccccc2)c1 (stereo not given)	-	-	-	-	.	.
Cc1ccccc1/C=N/Nc1ncnc2nc[nH]c12	14	-	-	-	28	-
O=C(COc1ccc(C(=S)N2CCC(Cc3ccccc3)CC2)cc1)N1CCOCC1	15	-	-	-	-	-
COc1ccc(S(=O)(=O)NC(C(=O)OCC(=O)Nc2ccc(N3CCOCC3)cc2)C(C)C)cc1 (stereo not given)	15.5	-	-	-	-	-
Cc1[nH][nH]c(=O)c1C(c1c(C)[nH][nH]c1=O)c1cn(Cc2ccc(Cl)c(Cl)c2)c2ccccc12	-	-	-	-	.	.
